Compounds without any hit were thinned out: in the full panel of roughly 79,000, 15% have a hit. Activity calls are given as the source filed them. Rule as the data show it: active = growth inhibition above about 70%; inactive = the rest.
How the values were obtained:
[1] = NCI Yeast Anticancer Drug Screen. Data for the rad14 strain (AID 159);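 also: 0% = growth of vehicle-treated control cultures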; details: S. cerevisiae rad14 strain growth inhibition, stronger effect = higher value
How it was run: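 A mutant yeast strain defective in DNA damage repair is treated with compound; inhibition of its growth is scored against untreated, vehicle-exposed cultures.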

[2] = NCI Yeast Anticancer Drug Screen. Data for the sgs1 mgt1 strain (AID 161);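 also: 0% = growth of cultures given vehicle only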; details: S. cerevisiae sgs1 mgt1 strain, stronger effect = higher value
How it was run: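 Mutant yeast exposed to compound; growth scored against vehicle-only wells.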

[3] = NCI Yeast Anticancer Drug Screen. Data for the CLN2oe strain (AID 163);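 also: 0% = growth of vehicle-only control cultures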; details: S. cerevisiae CLN2oe strain, stronger effect = higher value
How it was run: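 Strain altered in cell-cycle control, incubated with compound; growth compared to solvent-treated controls.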

[4] = NCI Yeast Anticancer Drug Screen. Data for the cln2 rad14 strain (AID 165);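 also: 0% = growth equal to vehicle treated cultures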; details: S. cerevisiae cln2 rad14 strain, stronger effect = higher value
How it was run: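 The screen exposed genetically defined yeast (cln2 rad14) to test compounds and scored growth inhibition relative to vehicle-treated controls.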

[5] = NCI Yeast Anticancer Drug Screen. Data for the wt2 strain (AID 169);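 also: 0% = growth of vehicle-treated yeast cultures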; details: S. cerevisiae wt2 strain growth inhibition, stronger effect = higher value
How it was run: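 Steps: yeast strain treated with compound; growth recorded; inhibition calculated relative to cultures given vehicle alone.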

[6] = NCI Yeast Anticancer Drug Screen. Data for the mlh1 strain (AID 171);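 also: 0% = growth of vehicle-treated control cultures of the same strain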; details: S. cerevisiae mlh1 strain growth inhibition, stronger effect = higher value
How it was run: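 Yeast screen: mutant strain plus compound, growth scored against vehicle control wells.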

[7] = NCI Yeast Anticancer Drug Screen. Data for the sgs1 strain (AID 173);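 also: 0% = growth of vehicle-only control cultures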; details: S. cerevisiae sgs1 mutant, stronger effect = higher value
How it was run: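 Inhibition of yeast growth served as the measure. The mutant strain was treated with each compound, and growth was normalised to cultures receiving vehicle alone.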

[8] = NCI Yeast Anticancer Drug Screen. Data for the mlh1 rad18 strain (AID 175); details: S. cerevisiae mlh1 rad18 strain growth inhibition, stronger effect = higher value
How it was run: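 Compound-treated yeast growth, normalised to vehicle controls. Strain bears defined DNA repair mutations.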

[9] = NCI Yeast Anticancer Drug Screen. Data for the rad18 strain (AID 177); details: S. cerevisiae rad18 mutant growth inhibition, stronger effect = higher value
How it was run: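 Inhibition values reflect reduced yeast growth compared with vehicle-treated controls, using a strain engineered with a DNA damage repair defect.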

[10] = NCI Yeast Anticancer Drug Screen. Data for the rad52 strain (AID 147);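 also: 0% = growth of vehicle-treated control cultures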; details: S. cerevisiae rad52 mutant growth inhibition, stronger effect = higher value
How it was run: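 Genetically altered yeast (DNA damage repair defect) treated with compound; inhibition calculated relative to vehicle.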

[11] = NCI Yeast Anticancer Drug Screen. Data for the wt1 strain (AID 149);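 also: 0% = growth of vehicle-treated wt1 cultures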; details: S. cerevisiae wt1 strain (SPY 50644) growth inhibition, stronger effect = higher value
How it was run: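 Compounds are added to wt1 yeast cultures. Growth is then measured. Inhibition is expressed relative to vehicle-treated controls.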

[12] = NCI Yeast Anticancer Drug Screen. Data for the rad50EPP+ strain (AID 151);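 also: 0% = growth of vehicle-treated control cultures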; details: S. cerevisiae rad50 mutant strain, stronger effect = higher value
How it was run: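 Strain rad50EPP+; compound exposure; % growth inhibition vs vehicle.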

[13] = NCI Yeast Anticancer Drug Screen. Data for the mgt1 strain (AID 153); details: S. cerevisiae mgt1 mutant growth inhibition, stronger effect = higher value
How it was run: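 Read-out: yeast growth inhibition vs vehicle control. Strain mgt1, drawn from a panel altered in DNA damage repair or cell cycle control.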

[14] = NCI Yeast Anticancer Drug Screen. Data for the rad50 strain (AID 155);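 also: 0% = growth of vehicle-only cultures of the same strain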; details: S. cerevisiae rad50 strain growth inhibition, stronger effect = higher value
How it was run: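 Inhibition values express reduced yeast growth in compound-treated cultures relative to vehicle-treated controls.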

[15] = NCI Yeast Anticancer Drug Screen. Data for the mec2-1 strain (AID 157); details: S. cerevisiae mec2-1 strain, stronger effect = higher value
How it was run: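 Cells of the genetically defined mec2-1 yeast strain are incubated with test compound. Inhibition of growth is calculated against vehicle-treated controls.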

[16] = NCI Yeast Anticancer Drug Screen. Data for the bub3 strain (AID 167); details: S. cerevisiae bub3 mutant strain, stronger effect = higher value
How it was run: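 Steps: expose the mutant yeast strain to compound; grow alongside vehicle-treated cultures; measure growth; express inhibition against the vehicle cultures.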

[17] = at 5.0 µM (retest, dose inferred, filed as 0.5)
[18] = at 50.0 µM (retest, dose inferred, filed as 5.0)

Measured: growth inhibition

COc1ccc(N=N/C(=N\NC(=O)c2cc(Br)ccc2O)c2ccc(N(CCC#N)CCC#N)cc2OC)cc1
active: [7]; at 100.0 µM 71%
inactive: [1]; at 11.0 µM 21% | [1]; at 33.0 µM 3% | [1]; at 100.0 µM 45% | [2]; [17] -8% | [2]; [18] 69% | [2]; at 50.0 µM 8.9% | [3]; at 1.2 µM 11% | [3]; at 3.7 µM 14% | [3]; at 11.0 µM 24% | [3]; at 33.0 µM 33% | [3]; at 100.0 µM 28% | [4]; [17] -4% | [4]; [18] 32% | [4]; at 50.0 µM 30.9% | [5]; at 1.2 µM -20% | [5]; at 3.7 µM -11% | [5]; at 11.0 µM -15% | [5]; at 33.0 µM -9% | [5]; at 100.0 µM 65% | [6]; at 1.2 µM 33% | [6]; at 3.7 µM 35% | [6]; at 11.0 µM 24% | [6]; at 33.0 µM 46% | [6]; at 100.0 µM 69% | [7]; at 1.2 µM 34% | [7]; at 3.7 µM 37% | [7]; at 11.0 µM 33% | [7]; at 33.0 µM 42% | [8]; [17] 20% | [8]; [18] 26% | [8]; at 50.0 µM 65.4% | [9]; at 1.2 µM 14% | [9]; at 3.7 µM 20% | [9]; at 11.0 µM 18% | [9]; at 33.0 µM 33% | [9]; at 100.0 µM 49%

CC(=O)c1cc2c(Cl)cc(Cl)cc2oc1=O
active: [14]; [18] 83% | [15]; [17] 77% | [15]; [18] 94% | [4]; [18] 71% | [8]; [18] 96%
inactive: [10]; at 1.2 µM 20% | [10]; at 3.7 µM 19% | [10]; at 11.0 µM 4% | [10]; at 33.0 µM 9% | [10]; at 100.0 µM 20% | [11]; at 1.2 µM -38% | [11]; at 3.7 µM -33% | [11]; at 11.0 µM -38% | [11]; at 33.0 µM -33% | [11]; at 100.0 µM -22% | [12]; at 1.2 µM -15% | [12]; at 3.7 µM -16% | [12]; at 11.0 µM -2% | [12]; at 33.0 µM -10% | [12]; at 100.0 µM 15% | [13]; at 1.2 µM 9% | [13]; at 3.7 µM 5% | [13]; at 11.0 µM -13% | [13]; at 33.0 µM -4% | [13]; at 100.0 µM 6% | [14]; at 1.2 µM -24% | [14]; at 3.7 µM -17% | [14]; [17] 30% | [14]; at 11.0 µM -13% | [14]; at 33.0 µM -20% | [14]; at 50.0 µM -5.9% | [14]; at 100.0 µM -5% | [15]; at 1.2 µM 8% | [15]; at 3.7 µM 0% | [15]; at 11.0 µM -14% | [15]; at 33.0 µM 3% | [15]; at 50.0 µM 53.8% | [15]; at 100.0 µM -8% | [1]; at 1.2 µM -19% | [1]; at 3.7 µM -21% | [1]; at 11.0 µM -13% | [1]; at 33.0 µM -6% | [1]; at 100.0 µM 14% | [2]; [17] -8% | [2]; [18] 20% | [4]; [17] 64% | [16]; at 1.2 µM -21% | [16]; at 3.7 µM -17% | [16]; [17] 24% | [16]; at 11.0 µM -4% | [16]; at 33.0 µM -25% | [16]; [18] 46% | [16]; at 100.0 µM 13% | [5]; at 1.2 µM -22% | [5]; at 3.7 µM -27% | [5]; at 11.0 µM -34% | [5]; at 33.0 µM -40% | [5]; at 100.0 µM -18% | [6]; at 1.2 µM -36% | [6]; at 3.7 µM -35% | [6]; at 11.0 µM -32% | [6]; at 33.0 µM -12% | [6]; at 100.0 µM -5% | [7]; at 1.2 µM -31% | [7]; at 3.7 µM -40% | [7]; at 11.0 µM -29% | [7]; at 33.0 µM -15% | [7]; at 100.0 µM -42% | [8]; [17] 35% | [8]; at 50.0 µM 1.3% | [9]; at 1.2 µM 10% | [9]; at 3.7 µM -3% | [9]; at 11.0 µM -11% | [9]; at 33.0 µM -11% | [9]; at 100.0 µM -6%

— PubChem BioAssay (NCI)
